“And” between values parts separate entries of the source, which are not always exact repeats. Equal values may be shown once. Inconclusive results are not listed. A call without a number means that no potency is given here. The source made the active and inactive calls. Calls follow the shape of the dose curve; as a rule, active = well fitted activation curve with a large enough effect in the repeat runs; inconclusive = weak or mixed curves; inactive = flat fitted curve, though single readings scatter.
Potency is read from the fitted curve at half-maximal effect.

This experiment can be described thus: Caspase-3/7 induction in HepG2 cells by small molecules, qHTS assay (AID 1346978). Also: nearly all actives have a fitted effect of over 15% in size. To be noted: HepG2 caspase-3/7 activation, Caspase-Glo luminescence, 17 h; series mostly up to 92.4 µM. The text has this:
National Center for Advancing Translational Sciences [NCATS] NIH Chemical Genomics Center [NCGC] U.S. Environmental Protection Agency [EPA] National Institutes of Environmental Health Sciences [NIEHS] National Toxicology Program [NTP] Assay overview: Apoptosis is a process of programmed cell death and plays a central role in the development of multicellular organisms. It is a highly regulated process and induces cell death by activating caspases, which are the members of cysteine aspartic acid-specific protease (caspase) family. Caspases involved in apoptosis are classified by their mechanism of action as initiator caspases (caspase-2, -8, -9 and -10) and executioner caspases (caspase-3, -6, and -7). Inhibition of apoptosis results in number of cancers, autoimmune diseases, inflammatory diseases and viral infection. To identify small molecule compounds that induce apoptosis, a homogeneous, luminescent Caspase-Glo 3/7 assay was used. Wild type HepG2 cells were used to screen Tox21 libraries for identifying caspase-3/7 activity inducers.
Assay Protocol Summary: HepG2 cells were dispensed at 2,000 per well in 5uL of culture medium into white solid bottom 1536-well plates (Corning Life Sciences, Corning, NY) using a Multidrop Combi (Thermo Scientific, Waltham, MA) dispenser. The assay plates were incubated at 37 C and 5% CO2 for 5hr, and then 23nL of compounds dissolved in DMSO and positive control were transferred using a Pintool station (Wako, San Diego, CA). The assay plates were incubated at 37C and 5% CO2 for 17hr. For caspase-3/7 activity read, 4uL of Caspase-Glo 3/7 reagent (Promega Corporation, Madison, WI) was added to each well of the assay plates using Flying Reagent Dispenser (FRD, Aurora Discovery, San Diego, CA) and incubated the assay plates at room temperature for 30min. The luminescence signal was quantified using a ViewLux plate reader (Perkin Elmer, Shelton, CT).
Turning to `O=S(O)O`, the caspase activation was -0.246% [at 19 µM] (inactive). `Nc1ncnc2c1ncn2[C@@H]1O[C@H](COP(=O)(O)O)[C@@H](O)[C@H]1O`: the Potency entry is “inactive”.

`COc1ccccc1C=O`: the Potency result was “inactive”. On the same count and under the same terms, for `CN1[C@@H]2CC[C@@H]1CC(OC(=O)C(CO)c1ccccc1)C2` (stereo not given in full) the value was “inactive”; for `CCCCOC(=O)C(C)CC` (stereo not given), “inactive”; for `CCCCCCCCCCCCOC(=O)c1cc(O)c(O)c(O)c1`, 60.9 µM (active) and 68.6 µM (active). Consider `COc1cccc(O)c1`, for which the Potency entry was “inactive”.

For `COC(=O)NCCC[Si](OC)(OC)OC`, the Potency entry is “inactive”. Turning to `CCN(CC)CCOc1ccc(C(O)(Cc2ccc(Cl)cc2)c2ccc(C)cc2)cc1` (stereo not given), the Potency is 33.5 µM (active). Still for that read-out and setting: for `CC1=C(/C=C/C(C)=C/C=C/C(C)=C/C(=O)Nc2ccc(O)cc2)C(C)(C)CCC1` the value was 70.3 µM (active) and 29.8 µM (active); for `C=C1C(C)(C)[C@@]2(Cl)C(Cl)[C@]1(Cl)C(Cl)(Cl)C2(Cl)Cl` (stereo not given in full), “inactive”; for `CCCCCCOc1ccc(O)cc1`, “inactive”. The same measure, in the same setting: the entry for `Cc1ccc(CCn2c3c(c4cc(Cl)ccc42)CN(C)CC3)cn1` is “inactive”; for `CCN=C1C=CC(=C(c2ccc(N(CC)CC)cc2)c2ccc(N(CC)CC)cc2)c2ccccc21` it is “inactive”. Same read-out and setting: the entry for `O=C1OC(=O)c2cccc3cccc1c23` is “inactive”; for `NCCCCCCNCCCCCCN` it is “inactive”; for `NC(=O)C(=O)N/N=C/c1ccc([N+](=O)[O-])o1` it is “inactive”. Turning to `Cc1c(C(=O)O)cccc1[N+](=O)[O-]`, the Potency entry is “inactive”. For `N[C@@H](CSSC[C@H](N)C(=O)O)C(=O)O`, the caspase activation was 0.0664% [at 0.349 µM] (inactive).

As for `Cc1cc(Nc2ccc(O)cc2)ccc1N`, the Potency entry is “inactive”.

Consider `C[C@H]1O[C@@H](O[C@H]2[C@@H](O)C[C@H](O[C@H]3[C@@H](O)C[C@H](O[C@H]4CC[C@@]5(C)[C@H](CC[C@@H]6[C@@H]5C[C@@H](O)[C@]5(C)[C@@H](C7=CC(=O)OC7)CC[C@]65O)C4)O[C@@H]3C)O[C@@H]2C)C[C@H](O)[C@@H]1O`, for which the Potency entry is “inactive”. Still for that read-out and setting: the entry for `C(=C/c1ccccc1)/c1ccccc1` is “inactive”; for `c1cc[nH]c1` it is “inactive”. Still for that read-out and setting: for `CCCCNc1c(C(=O)OCC)c(C)nc2c1cnn2CC` the value was “inactive”; for `CCCCOCC`, “inactive”. As for `O=C1OC(OC(=O)c2cccnc2Nc2cccc(C(F)(F)F)c2)c2ccccc21` (stereo not given), the Potency entry is “inactive”. The same measure, in the same setting: for `C/C=C/C=N/NC(=O)c1ccncc1` the value was “inactive”. On the same count and under the same terms, for `CCCCCCCCCC(=O)N(C)C` the value was “inactive”; for `CCCC(C)CCC(C)=O` (stereo not given), “inactive”; for `CN(C)c1ccc(N=Nc2ccccc2C(=O)O)cc1`, “inactive”. The same measure, in the same setting: the figure for `CCN(CC)CCNc1ccc(CO)c2sc3ccccc3c(=O)c12` is 13.3 µM (active). Regarding `COc1cccc(CCc2ccccc2OCC(CN(C)C)OC(=O)CCC(=O)O)c1` (stereo not given), the Potency result was “inactive”.

On to `O[C@@H](c1cc(C(F)(F)F)nc2c(C(F)(F)F)cccc12)[C@H]1CCCCN1`, for which the Potency is 26.6 µM (active).

On to `Oc1ccc(-c2ccc(O)cc2)cc1`, for which the Potency entry is “inactive”.

Consider `CC1CCCCC1`, for which the Potency entry was “inactive”.

On to `O=C[C@H](O)[C@H](O)[C@H](O)CO`, for which the Potency entry was “inactive”. On the same count and under the same terms, for `CC(C)(C)c1cc(/C=C2\SC(=N)NC2=O)cc(C(C)(C)C)c1O` the value was “inactive”; for `CCCCOc1ccc(C(=O)CCN2CCCCC2)cc1`, “inactive”. Same read-out and setting: the entry for `COc1cc(C(=O)NS(=O)(=O)c2ccccc2C)ccc1Cc1cn(C)c2ccc(NC(=O)OC3CCCC3)cc12` is “inactive”; for `CCc1ccc(C)nc1` it is “inactive”.

The record behind these values is PubChem BioAssay (Tox21).
